# Bioassay records: PubChem, National Center for Advancing Translational Sciences (NCATS)
# HP1b binding inh – inhibitors of HP1-beta chromodomain binding to methylated histone tails; P83916; AID 540317; 390,000 tested, 0.56% active; AlphaScreen HP1-beta / biotin-H3K9me3 peptide binding; Potency, µM (top dose mostly 114 µM), hits mostly inhibitors; also: nearly all actives have a fitted effect of over 70% in size
#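 HP1-beta protein (50 nM final) preincubated 30 min at room temperature with biotinylated H3(1-18)K9me3 peptide (50 nM) in PBS pH 7.4, 0.01% Tween-20, then compound added for 30 min. AlphaScreen streptavidin donor/nickel chelate acceptor beads (10 ug/mL final), 30 min dark, luminescence read.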
# PI5P4K alpha inh – blocks human PI5P4K alpha kinase activity; P48426; PI5P4Kalpha enzyme, ADP-Glo luminescence, 60 min; stronger effect = lower value; max response, %; 330,000 tested, 1.2% active; active = max response of -50% or lower; inconclusive = between -30% and -50%; inactive = -30% or higher; also: value at the top dose of about 77 µM
#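 Enzyme plus substrate dispensed, test compounds pinned in, then ATP (5 microM final) added. After 60 min at RT, ADP-Glo reagent 1 for 45 min and reagent 2 for 30 min preceded luminescence imaging.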
# BAZ2B block – inhibitors of human BAZ2B bromodomain; Q9UIF8; AlphaScreen BAZ2B-H3K14Ac peptide displacement; Potency, µM (highest dose often 114 µM), most hits filed as inhibitors; 360,000 tested, 4.4% active; AID 504333; also: nearly all actives have a fitted effect of over 60% in size
#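 BAZ2B (50 nM) with biotin-H3(5-23)K14Ac peptide (50 nM) in PBS pH 7.4, 0.01% Tween-20, preformed 30 min, then compound 30 min at room temperature; top concentration 110uM. AlphaScreen streptavidin donor/nickel chelate acceptor beads (10 ug/mL final), 20 min dark, signal read.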
# G9a block – blocks human histone lysine methyltransferase G9a; G9a H3K9 monomethylation, AlphaScreen, 2 h; Potency, µM (titrated, usually from 102 µM), usual class: inhibitors; 350,000 tested, 8.8% active; also: nearly all actives have a fitted effect of over 75% in size
#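 Step 1: enzyme (final 20 nM) with compound, 15 min RT. Step 2: substrate peptide 500 nM and SAM 20 uM, 2 h RT. Step 3: anti-H3K9me1 antibody and AlphaScreen beads, 10 min, then plate read.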
# JMJD2A Tudor inh – blocks the human JMJD2A Tudor domain. O75164. AlphaScreen JMJD2A-Tudor / H3K4me3 peptide binding. Potency, µM (top dose mostly 114 µM), hits mostly inhibitors. 390,000 tested, 4.4% active; also: nearly all actives have a fitted effect of over 50% in size
# PLK1 PBD block – blocks phosphopeptide binding to human PLK1 polo-box domain; P53350; Plk1 PBD binding of FITC phosphopeptide, fluorescence polarization; Potency, µM, usual class: inhibitors; 360,000 tested, 2.8% active; also: series mostly up to about 57 µM; nearly all actives have a fitted effect of over 65% in size
# Target sequence (P53350 whole entry, looked up, the tested form may be a part): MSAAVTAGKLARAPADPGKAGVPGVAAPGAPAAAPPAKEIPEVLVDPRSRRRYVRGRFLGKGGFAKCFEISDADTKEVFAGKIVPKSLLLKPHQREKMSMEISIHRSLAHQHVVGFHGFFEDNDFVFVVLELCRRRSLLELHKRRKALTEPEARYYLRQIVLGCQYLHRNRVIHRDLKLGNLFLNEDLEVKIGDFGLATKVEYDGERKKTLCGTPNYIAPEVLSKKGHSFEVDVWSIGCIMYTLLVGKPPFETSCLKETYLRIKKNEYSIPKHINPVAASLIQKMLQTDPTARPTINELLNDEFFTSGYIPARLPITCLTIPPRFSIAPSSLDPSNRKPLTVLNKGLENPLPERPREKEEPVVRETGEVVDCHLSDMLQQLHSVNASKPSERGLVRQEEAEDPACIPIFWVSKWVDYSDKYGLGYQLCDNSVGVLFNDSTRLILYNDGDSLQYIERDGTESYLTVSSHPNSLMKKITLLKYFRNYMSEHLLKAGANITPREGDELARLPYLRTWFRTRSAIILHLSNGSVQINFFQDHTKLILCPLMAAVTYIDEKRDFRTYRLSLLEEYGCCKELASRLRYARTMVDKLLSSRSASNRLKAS
# Hits are given with their value; - = inactive; ? = inconclusive; . = no result shown; [ ] = dose if it differs, or a comment. In the library only some 12% were active in any assay of this set; here they are far more common. Unless noted, calls follow the shape of the dose curve; as a rule, active = well fitted curve in the direction sought with a large enough effect; inconclusive = small, poorly fitted or top-dose-only effect, or another doubt; inactive = no such curve, though single readings can be large; an effect the other way counts as inactive or inconclusive.
SMILES,HP1b binding inh,PI5P4K alpha inh,BAZ2B block,G9a block,JMJD2A Tudor inh,PLK1 PBD block
CCOC(=O)C1CCCN(C2CC(=O)N(c3ccccc3)C2=O)C1 (centres undefined),-,-,-,.,-,-
COc1cccc(CN(C)C(=O)c2cccc(OCc3ccccc3)c2)c1,-,-,-,-,-,-
CC(=O)Nc1ccc(S(=O)(=O)N2CCC(N3CCCC3)CC2)cc1,?,-,?,50.1µM,3.55µM,-
COc1cccc(/C=N/n2c(-c3ccco3)nc3ccccc3c2=O)c1OC,-,-,-,-,-,-
Cc1ccccc1OCc1nc2c3cnn(-c4cccc(F)c4)c3ncn2n1,-,.,-,-,-,.
CCOC(=O)c1c(S(=O)(=O)N2CCCC(C(=O)NCc3ccc(Cl)cc3)C2)c(C)n(C)c1C (centres undefined),-,.,-,-,-,.
CCN(CC)c1ncnc2sc(C(=O)N3CCN(c4ccc(OC)cc4)CC3)c(C)c12,-,-,-,14µM,?,-
CC(Oc1ccc(F)cc1)C(=O)Nc1cc(-c2ccc(F)c(F)c2)no1 (centres undefined),-,.,-,-,-,.
COc1ccc2[nH]c(C(=O)Nc3ccc(C)c(F)c3)cc2c1,-,-,-,.,-,-
COc1ccc(/C(C)=N/Nc2cccc(C(=O)O)c2)cc1OC,-,-,?,1.4µM,-,-
CCOc1cc(-c2n[nH]c(=S)n2Cc2ccccc2)ccc1OC(F)F,-,-,-,?,-,-
CN(C)CCCNCCCNC(=O)c1ccccn1,-,-,-,?,-[11.4 µM],-
COc1ccc(CCNC(=S)NC2CCN(Cc3ccccc3)CC2)cc1OC,-,-,-,-,-,-
COc1cccc(NC(=O)C2CCN(Cc3cnn(-c4ccccc4)c3-n3cccc3)CC2)c1,-,-,-,?,?,-
COc1ccc(-c2cc(C(=O)NC(Cc3cc4ccccc4[nH]3)C(=O)O)c(C)o2)cc1OC (centres undefined),?,-,-,32µM,-,?
C#CCOCCOCCOCCNc1nc(N2CCOCC2)nc(N2CCN(C(=O)[C@H]([C@@H](C)CC)n3cc([C@@H](N)CC(C)C)nn3)CC2)n1,-,-,-,-[12.7 µM],-,-
C=CCn1c(SCC(=O)Nc2cc(C)on2)nnc1-c1ccccc1F,-,-,.,.,-,-
CCCn1cnc2cc(NCc3cccc(OC)c3)ccc21,-,.,?,-[12.7 µM],?,-
CCN(C(=O)c1cn(CC)c(=O)c2cc(OC)c(OC)cc12)c1ccccc1F,-,.,-,-,-,.
Oc1ccc(/C=N/NC2=NCCCCC2)cc1,-,.,-,40µM,-,-
O=C(Nc1nnc2n1CCS2)c1cc(C(F)(F)F)cc(C(F)(F)F)c1,-,.,-,-,-,.
COc1ccc(OC)c(NS(=O)(=O)c2ccc(-c3cc(C)no3)s2)c1,-,.,?,-,-,.
Cc1ccc(CN2CCN(/N=C/c3ccc(C)s3)CC2)cc1,?,-,40µM,-,?,-
NC(=O)CC[C@@H]1NC(=O)[C@H](CO)NC(=O)c2cc([N+](=O)[O-])cc(I)c2NCCC[C@@H](C(N)=O)NC(=O)[C@H](Cc2ccc(O)cc2)NC1=O,-,-,?,50µM,-,-
O=C1C2=C(Nc3ccccc3SC2c2ccco2)c2ccccc21 (centres undefined),22µM,?,35µM,?,35µM,?
SMILES,HP1b binding inh,PI5P4K alpha inh,BAZ2B block,G9a block,JMJD2A Tudor inh,PLK1 PBD block
COc1cc(SC)ccc1C(=O)OCC(=O)NC1CCCCC1,-,-,-,-,-,-
O=C(C[C@@H]1CC[C@@H](NC(=O)Nc2cccc(F)c2)[C@@H](CO)O1)NCC1CCCCC1,.,-,.,.,.,-
COc1ccc2c(c1OC)C(=O)OC2Nc1nc(-c2cc3ccccc3oc2=O)cs1 (centres undefined),-,-,-,?,-,-
O=C(CC1SC(N2CCOCC2)=NC1=O)Nc1ccc(Cl)cc1 (centres undefined),-,-,-,50.1µM,-,-
COc1ccc(N2CCN(CCCNC(=O)c3ccc4nc(N5CCCCC5)sc4c3)CC2)cc1,?,.,25µM,?,45µM,.
O=C(Cn1cc2c(n1)CCCC2)NCc1cccnc1,-,-,-,-,?,-
Cc1cccc(N2CCN(C(=O)c3cc4ccc5cccnc5c4[nH]3)CC2)c1C,-,.,-,?,?,.
O=C(N/N=C/c1ccc([N+](=O)[O-])o1)C(O)c1ccccc1 (centres undefined),-,-,-,-,-,-
Cc1ccc(/C=N/N2CCN(Cc3cccc4ccccc34)CC2)s1,-,-,-,-[0.501 µM],-,-
CCC1C(O)=C(c2ccccn2)C(=N)N1c1ccccc1 (centres undefined),-,.,?,22µM,-,-
CCSc1nnc(N2C(=O)C(O)=C(C(=O)c3ccco3)C2c2cccc(OC)c2)s1 (centres undefined),-,?,?,35µM,89µM,?
COc1ccc(CN(Cc2ccccc2)C(=O)C2CC2)cc1COc1ccc(NC(C)=O)cc1,-,.,.,.,?,.
CCCCN1CC(=O)N2[C@@H]3c4cc(OC)ccc4OC[C@@H]3[C@H](C(=O)OCC)[C@]2(C)C1=O,-,?,.,.,?,24µM
O=C(NCC(=O)N(c1ccccc1)C(C(=O)NC1CCCCC1)c1cccnc1)c1ccco1 (centres undefined),-,-,-,-,-,-
CCN(c1ccc(OC)cc1)S(=O)(=O)c1nnc(NC(=O)COc2ccccc2)s1,-,-,-,-,-,-
Cc1nn(-c2ccccc2)c(C)c1/C=N/N1CCN(c2ccccc2)CC1,-,.,?,?,20µM,-
O=C1Nc2c(ccc(Cl)c2Cl)C(=O)C1(F)c1ccccc1 (centres undefined),-,-,-,44.7µM,-,-
Cc1ccc(NCc2n[nH]c(=S)n2-c2cccc(Cl)c2)cc1,-,-,-,?,?,?
CN1CCN(C2=Cc3ccc(Cl)cc3Sc3ccc(F)cc32)CC1,-,-,50µM,?,56µM,-
Cc1ccc2ccc3cc(C(=O)Nc4ccc(C)c(F)c4)nc3c2[nH]1,-,.,-,?,-,.
Cc1ccc(S(=O)(=O)N2CCCN(c3nc(-c4cccs4)nc4ccccc34)CC2)cc1,-,.,.,.,-,.
Nc1cccc2cc(S(=O)(=O)O)ccc12,-,?,.,.,50µM,?
COc1cc(-c2ccc3ncnc(N(C)Cc4csc(C)n4)c3c2)cc(OC)c1OC,.,.,.,.,-,.
N/C(=N\OC(=O)c1ccc([N+](=O)[O-])cc1Cl)c1ccccn1,-,-,56µM,20µM,?,-
Nc1nc(-c2ccc3c(c2)OCCO3)c(CC(=O)O)s1,-,-,-,.,-,-
COc1ccc(Cc2nnc(N/N=C(\C)c3ccccc3)[nH]c2=O)cc1OC,-,-,35µM,.,-,-
O=S(=O)(c1ccc(F)cc1)N1CCC(N2CCCC2)CC1,?,-,?,?,20µM,-
Cc1noc(C)c1COC(=O)/C=C/c1ccc(Cl)cc1,-,-,-,-,?,12µM
CSCCC(NC(=O)c1ccccc1Br)C(=O)N1CCCCCCC1 (centres undefined),-,-,-,-,-,-
